PubChem BioAssay (NCI)
The panel holds about 83,000 compounds, 20% with a hit somewhere; the sample as a whole holds those more often.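 How to read the values: 0–100, growth inhibition (40 = 60% inhibited); 0, no net growth; -100 to 0, cell death (-40 = 40% of starting cells died; -100 = all dead).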 A number with no mark means an inactive call. Activity calls are given as the source filed them. Rule for the calls: active = growth percent below 10; inactive = the rest.

Columns and labels:
Experiment in all cases: NCI-60 one-dose screen, 48 h (100 = growth as untreated, 0 = no growth, -100 = all killed)
Conditions in all cases: 10 µM unless noted
[1] = system: SK-MEL-2 melanoma
[2] = system: EKVX NSCLC
[3] = system: SN12C renal
[4] = system: UO-31 renal
[5] = system: TK-10 renal
[6] = system: ACHN renal
[7] = system: CAKI-1 renal
[8] = system: A498 renal
[9] = system: CCRF-CEM leukemia
[10] = system: MOLT-4 leukemia

Row | SMILES | growth [1] | growth [2] | growth [3] | growth [4] | growth [5] | growth [6] | growth [7] | growth [8] | growth [9] | growth [10]
1 | CCN(CC)CCCC(Nc1c2ccc(Cl)cc2nc2ccc(OC)cc12)c1ccncc1 (stereo not given) | 108% | 87% | 63.5% | 54.3% | 81.8% | 57% | 90.2% | 81.8% | 59.8% | 18.3%
2 | COc1ccc(Cn2cc(C(=O)N=Nc3c(O)[nH]c4ccc(Br)cc34)nn2)cc1 | 98.1% | 106% | 102% | 91.5% | 97.6% | 110% | 97.7% | 97.1% | 92.5% | 80.6%
3 | COc1cc2cc(Oc3ccc(NC(=O)Nc4ccc(F)c(C(F)(F)F)c4)cc3)c(C)nc2cc1OCCN1CCCCC1 | 102% | 57.6% | 91.7% | 75.3% | 118% | 84.1% | -85% (active) | 84.7% | 2.51% (active) | -14.5% (active)
4 | COc1cc(C(=O)/C=C/c2c(-c3cccs3)nc3sc(C)cn23)cc(OC)c1OC | 13.1% | 13.4% | 29% | -7.93% (active) | 8.26% (active) | 12.7% | -12.7% (active) | -15.7% (active) | 19.5% | -2.47% (active)
5 | O=C(CSc1nnc(-c2cc(-c3ccc(Cl)cc3)nc3ccccc23)n1-c1ccccc1)Nc1ccc(Cl)cc1 | 105% | 94.8% | 90.5% | 77.6% | 132% | 106% | 89.5% | 88.2% | 98.5% | 84.1%
6 | CC(C)n1cc(C2=C(c3cccc4ccccc34)C(=O)NC2=O)c2cc(Br)ccc21 | 73.8% | 85% | 75.4% | 58% | 109% | 53.8% | 27.9% | -8.37% (active) | 52.8% | 49%
7 | Cn1cc(-c2ccc3occ(-c4cccc(-c5ccncc5)c4)c3n2)cn1 | -1.75% (active) | 30.7% | 13.1% | 11.3% | 9.56% (active) | 21.9% | 12% | -15.7% (active) | 10.9% | 13.2%
8 | CC1=NN(c2cccc(Cl)c2)C(=O)/C1=C\C=C\c1ccccc1 | 74.6% | 87.1% | 0.408% (active) | 69.7% | 44.8% | -51.3% (active) | 52.2% | 110% | 2.35% (active) | 28.4%
9 | CC(C)(C)n1cc(-c2ccnc(NCCNS(=O)(=O)c3cccc4ccccc34)c2)c(-c2cccc(O)c2)n1 | 81.7% | 69.8% | 72.5% | 70.2% | 97.2% | 70.1% | 73.7% | 73.1% | 60.1% | 53.4%
10 | COCCNC(=O)Cc1cc(-c2ccc(Cl)cc2)n(-c2ccccc2)c1C | 90.7% | 85.4% | 87.6% | 71.1% | 95.3% | 92.5% | 73.5% | 89.9% | 88.1% | 90%
11 | Cn1cc(-c2csc(-c3cn(CCO)c4ccc(F)cc34)n2)c2cccnc21 | 52.2% | 57.4% | 73.2% | 70.7% | 47.7% | 69.5% | 78.4% | 45.3% | 44.4% | 46.7%
12 | C#C[C@]1(O)CC[C@H]2[C@@H]3CC=C4c5sc(-c6ccccc6)nc5CC[C@]4(C)[C@H]3CC[C@@]21C | 92% | 92.8% | 88.2% | 77% | 126% | 85.6% | 55.2% | 91% | 67.4% | 63.8%
13 | CC(=O)Cc1nsc(NC(=O)c2cc(-c3cc(Cl)ccc3Cl)oc2C)n1 | 101% | 98.4% | 101% | 107% | 151% | 106% | 98.9% | 105% | 108% | 101%
14 | CCN1CCN(C(=O)[C@]23CC[C@@H](C)[C@H](C)[C@@H]2C2=CC[C@@H]4[C@@]5(C)C/C(=C/c6ccncc6)C(=O)C(C)(C)[C@@H]5CC[C@@]4(C)[C@]2(C)CC3)CC1 | 33.5% | 43.7% | 28.1% | 9.04% (active) | 38.7% | 15.2% | 43.6% | -10.5% (active) | 5.24% (active) | 0.087% (active)
15 | CC1=C(C(=O)c2ccccc2)C(c2ccc3c(c2)OCO3)NC(=S)N1 (stereo not given) | 60.5% | 73.5% | 51.4% | 55.7% | 66% | 45.5% | 35.6% | -12.5% (active) | 41.2% | 36.6%
16 | CCOC(=O)/C(=C\c1ccccc1Cl)P(=O)(OCC)OCC | 68.1% | 73.1% | 68% | 53.9% | 75.5% | 52.8% | 75% | 103% | 19.5% | 25.1%
17 | CN1CCN(Cc2ccc(NC(=O)c3cncc(C#Cc4c(N)ncc5c(F)cccc45)c3)cc2C(F)(F)F)CC1 | -65.4% (active) | 10.6% | -92.6% (active) | -86.2% (active) | -95.1% (active) | -79% (active) | -70.4% (active) | -1.72% (active) | -39.8% (active) | -72.4% (active)
18 | C=CCn1c(SCC(=O)Nc2ccc(C(=O)/C=C/c3ccc(Cl)cc3)cc2)nnc1-c1ccccc1 | 109% | 92.3% | 92.8% | 76.5% | 87.9% | 99.9% | 92.6% | 99.5% | 85.6% | 68.6%
19 | O=C(Oc1ccccc1)c1cc(O)c(O)c(O)c1 | 125% | 52.2% | 66.1% | 53.8% | 81% | 62.6% | 33.6% | 87.3% | 26.6% | 62.5%
20 | CCCNNC(=O)c1ccc(CNC(=O)/C=C/c2ccccc2)cc1 | 45% [2.5 µM] | 55.2% [2.5 µM] | 52.8% [2.5 µM] | 22.4% [2.5 µM] | -0.401% [2.5 µM] (active) | 10.1% [2.5 µM] | 23.1% [2.5 µM] | -18.4% [2.5 µM] (active) | 27.3% [2.5 µM] | 15.3% [2.5 µM]
21 | C#CCOc1ccc(C2=NN(CCCC)C3N=C(Cl)c4ncn(CCCC)c4N23)cc1OCC#C (stereo not given) | 101% | 85.2% | 91.4% | 62.5% | 97.8% | 87.4% | 74.3% | 73% | 78.2% | 65.3%
22 | CCOC(=O)CSc1nc2sc3c(c2c(=O)n1-c1ccccc1)CCCCC3 | 103% | 103% | 95.1% | 84.1% | 102% | 102% | 102% | 105% | 97% | 102%
23 | Cc1ccc(C2=Nc3c(N)nc(N)nc3NC(c3cccc(Nc4ccnc5cc(C(F)(F)F)ccc45)c3)C2)cc1 (stereo not given) | -8.24% (active) | 38.1% | 39.2% | 39.6% | 66% | 39.1% | 29% | 58.4% | 3.36% (active) | 1.92% (active)
24 | CCN=c1sc2c(n1NC(=O)c1cc3ccc1CCc1ccc(cc1)CC3)C(=O)c1ccccc1C2=O | -40.6% (active) | -61.3% (active) | -91.2% (active) | -73.1% (active) | 88.6% | -90.2% (active) | 8.85% (active) | 51.6% | -16% (active) | -32.8% (active)
25 | COc1cc(-c2c(-c3ccccc3)c[nH]c2C(=O)NCCCO)c(OC)c2c1OCO2 | 109% | 99.2% | 97.1% | 85.7% | 99% | 98.9% | 91.1% | 74.6% | 88.8% | 92.5%
26 | OC1CSSC1Cn1cnc2c(Nc3ccc(F)c(Cl)c3)ncnc21 (stereo not given) | 93.3% | 58.5% | 98.9% | 44% | 96.1% | 98.1% | 105% | 103% | 29.6% | -27.1% (active)
